First the molecules themselves.
T1: RBFOX1 RRM RbFoxmut (Fox-RRM*) (Homo sapiens, UniProt Q9NWB1 109-208, R118D;E147R;N151S;E152T)
T1 sequence: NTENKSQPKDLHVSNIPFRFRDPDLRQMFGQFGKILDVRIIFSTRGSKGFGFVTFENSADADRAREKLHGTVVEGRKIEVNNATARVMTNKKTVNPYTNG

B1: AUUACUA (DNA:RNA)
RNA: GGGAGACCGGAAUUCAGAUUGUCCAUUACUAUUAAAUCCCGUCGUAGCCACCA
DNA 1: CAATCTGAATTCCGGTCTCCC
DNA 2: TGGTGGCTACGACGGGATT
B2: GUCGGCA (DNA:RNA)
RNA: B1 RNA with A25G, U27C, A28G, C29G, U30C
DNA 1: CAATCTGAATTCCGGTCTCCC
DNA 2: TGGTGGCTACGACGGGATT
B3: GGCACCG (DNA:RNA)
RNA: B1 RNA with A25G, U26G, U27C, U30C, A31G
DNA 1: CAATCTGAATTCCGGTCTCCC
DNA 2: TGGTGGCTACGACGGGATT
B4: GGCAUCC (DNA:RNA)
RNA: B1 RNA with A25G, U26G, U27C, C29U, U30C, A31C
DNA 1: CAATCTGAATTCCGGTCTCCC
DNA 2: TGGTGGCTACGACGGGATT
B5: GGCAUUC (DNA:RNA)
RNA: B1 RNA with A25G, U26G, U27C, C29U, A31C
DNA 1: CAATCTGAATTCCGGTCTCCC
DNA 2: TGGTGGCTACGACGGGATT
B6: GGCAUUG (DNA:RNA)
RNA: B1 RNA with A25G, U26G, U27C, C29U, A31G
DNA 1: CAATCTGAATTCCGGTCTCCC
DNA 2: TGGTGGCTACGACGGGATT
B7: GGCAUCG (DNA:RNA)
RNA: B1 RNA with A25G, U26G, U27C, C29U, U30C, A31G
DNA 1: CAATCTGAATTCCGGTCTCCC
DNA 2: TGGTGGCTACGACGGGATT
B8: CGAUGAA (DNA:RNA)
RNA: B1 RNA with A25C, U26G, U27A, A28U, C29G, U30A
DNA 1: CAATCTGAATTCCGGTCTCCC
DNA 2: TGGTGGCTACGACGGGATT
B9: AAAAUAC (DNA:RNA)
RNA: B1 RNA with U26A, U27A, C29U, U30A, A31C
DNA 1: CAATCTGAATTCCGGTCTCCC
DNA 2: TGGTGGCTACGACGGGATT
B10: CCACGAC (DNA:RNA)
RNA: GGGAGACCGGAAUUCAGAUUGUCCCCACGACUUAAAUCCCGUCGUAGCCACCA
DNA 1: CAATCTGAATTCCGGTCTCCC
DNA 2: TGGTGGCTACGACGGGATT
B11: AUUAACG (DNA:RNA)
RNA: B1 RNA with C29A, U30C, A31G
DNA 1: CAATCTGAATTCCGGTCTCCC
DNA 2: TGGTGGCTACGACGGGATT
B12: AUGAAUC (DNA:RNA)
RNA: B1 RNA with U27G, C29A, A31C
DNA 1: CAATCTGAATTCCGGTCTCCC
DNA 2: TGGTGGCTACGACGGGATT
B13: ACCAUGA (DNA:RNA)
RNA: B1 RNA with U26C, U27C, C29U, U30G
DNA 1: CAATCTGAATTCCGGTCTCCC
DNA 2: TGGTGGCTACGACGGGATT
B14: AUGAUUG (DNA:RNA)
RNA: B1 RNA with U27G, C29U, A31G
DNA 1: CAATCTGAATTCCGGTCTCCC
DNA 2: TGGTGGCTACGACGGGATT
B15: AUGAAUG (DNA:RNA)
RNA: B1 RNA with U27G, C29A, A31G
DNA 1: CAATCTGAATTCCGGTCTCCC
DNA 2: TGGTGGCTACGACGGGATT
B16: AUGAUUC (DNA:RNA)
RNA: B1 RNA with U27G, C29U, A31C
DNA 1: CAATCTGAATTCCGGTCTCCC
DNA 2: TGGTGGCTACGACGGGATT
B17: AUCCAUG (DNA:RNA)
RNA: B1 RNA with U27C, A28C, C29A, A31G
DNA 1: CAATCTGAATTCCGGTCTCCC
DNA 2: TGGTGGCTACGACGGGATT
B18: UCUGGGU (DNA:RNA)
RNA: B10 RNA with C25U, A27U, C28G, A30G, C31U
DNA 1: CAATCTGAATTCCGGTCTCCC
DNA 2: TGGTGGCTACGACGGGATT
B19: GUGGUUC (DNA:RNA)
RNA: B1 RNA with A25G, U27G, A28G, C29U, A31C
DNA 1: CAATCTGAATTCCGGTCTCCC
DNA 2: TGGTGGCTACGACGGGATT
B20: AGCGCCG (DNA:RNA)
RNA: B1 RNA with U26G, U27C, A28G, U30C, A31G
DNA 1: CAATCTGAATTCCGGTCTCCC
DNA 2: TGGTGGCTACGACGGGATT
B21: ACACACC (DNA:RNA)
RNA: B10 RNA with C25A, G29A, A30C
DNA 1: CAATCTGAATTCCGGTCTCCC
DNA 2: TGGTGGCTACGACGGGATT
B22: UGUGUAA (DNA:RNA)
RNA: B1 RNA with A25U, U26G, A28G, C29U, U30A
DNA 1: CAATCTGAATTCCGGTCTCCC
DNA 2: TGGTGGCTACGACGGGATT
B23: CAACCGG (DNA:RNA)
RNA: B10 RNA with C26A, G29C, A30G, C31G
DNA 1: CAATCTGAATTCCGGTCTCCC
DNA 2: TGGTGGCTACGACGGGATT
B24: CUACAAU (DNA:RNA)
RNA: B10 RNA with C26U, G29A, C31U
DNA 1: CAATCTGAATTCCGGTCTCCC
DNA 2: TGGTGGCTACGACGGGATT
B25: CGGCAAU (DNA:RNA)
RNA: B10 RNA with C26G, A27G, G29A, C31U
DNA 1: CAATCTGAATTCCGGTCTCCC
DNA 2: TGGTGGCTACGACGGGATT
B26: UUGGUUU (DNA:RNA)
RNA: B1 RNA with A25U, U27G, A28G, C29U, A31U
DNA 1: CAATCTGAATTCCGGTCTCCC
DNA 2: TGGTGGCTACGACGGGATT
B27: GGAUGUA (DNA:RNA)
RNA: B1 RNA with A25G, U26G, U27A, A28U, C29G
DNA 1: CAATCTGAATTCCGGTCTCCC
DNA 2: TGGTGGCTACGACGGGATT
B28: GAUUGUA (DNA:RNA)
RNA: B1 RNA with A25G, U26A, A28U, C29G
DNA 1: CAATCTGAATTCCGGTCTCCC
DNA 2: TGGTGGCTACGACGGGATT
B29: GCAUAUA (DNA:RNA)
RNA: B1 RNA with A25G, U26C, U27A, A28U, C29A
DNA 1: CAATCTGAATTCCGGTCTCCC
DNA 2: TGGTGGCTACGACGGGATT
B30: CGUUGUA (DNA:RNA)
RNA: B1 RNA with A25C, U26G, A28U, C29G
DNA 1: CAATCTGAATTCCGGTCTCCC
DNA 2: TGGTGGCTACGACGGGATT
B31: GUUUGUA (DNA:RNA)
RNA: B1 RNA with A25G, A28U, C29G
DNA 1: CAATCTGAATTCCGGTCTCCC
DNA 2: TGGTGGCTACGACGGGATT
B32: ACAUGUA (DNA:RNA)
RNA: B1 RNA with U26C, U27A, A28U, C29G
DNA 1: CAATCTGAATTCCGGTCTCCC
DNA 2: TGGTGGCTACGACGGGATT
B33: GCAUGUA (DNA:RNA)
RNA: B10 RNA with C25G, C28U, A30U, C31A
DNA 1: CAATCTGAATTCCGGTCTCCC
DNA 2: TGGTGGCTACGACGGGATT
B34: CUAUGUA (DNA:RNA)
RNA: B1 RNA with A25C, U27A, A28U, C29G
DNA 1: CAATCTGAATTCCGGTCTCCC
DNA 2: TGGTGGCTACGACGGGATT
B35: GUCCGUA (DNA:RNA)
RNA: B1 RNA with A25G, U27C, A28C, C29G
DNA 1: CAATCTGAATTCCGGTCTCCC
DNA 2: TGGTGGCTACGACGGGATT
B36: GUAUGUA (DNA:RNA)
RNA: B1 RNA with A25G, U27A, A28U, C29G
DNA 1: CAATCTGAATTCCGGTCTCCC
DNA 2: TGGTGGCTACGACGGGATT
B37: GAAUGUA (DNA:RNA)
RNA: B1 RNA with A25G, U26A, U27A, A28U, C29G
DNA 1: CAATCTGAATTCCGGTCTCCC
DNA 2: TGGTGGCTACGACGGGATT
B38: CGAUGUA (DNA:RNA)
RNA: B10 RNA with C26G, C28U, A30U, C31A
DNA 1: CAATCTGAATTCCGGTCTCCC
DNA 2: TGGTGGCTACGACGGGATT

Where a chain is given by its changes, count along the chain named. Over roughly 16,000 sequences, “ka relative to ugcaugu” has its median near 0.096; the highest 2% begin near 0.35. The full list was thinned out, with the highest values kept by preference.

For this experiment, the target named is T1, RBFOX1 RRM RbFoxmut (Fox-RRM*). Kind of experiment: EMSA; HiTS-Eq, 1 nM pool, 10 min; buffer printed only for the single-RNA assays: 10 mM Tris pH 7.5, 150 mM NaCl, 3.4 mM EDTA, 0.001% NP-40, 30 C. Conditions: tags: His6 N-terminal (pET28a); label: 5' 32P. In outline:
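Purified RbFox RRM (wild type or mutant) was equilibrated for 10 min in 50 µL with 1 nM of a 5′-radiolabelled pool of RNA with 7 randomized nucleotides, its flanks annealed to DNA oligonucleotides, across increasing protein concentrations. Free RNA was separated by 8% native PAGE, excised, reverse-transcribed, PCR-barcoded and sequenced on an Illumina HiSeq 2500. Relative association constants came from read-count changes of each variant against the control reaction, normalised to the cognate motif.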
As to B1, the binding signal is 0.129 KA relative to UGCAUGU.

For B2, the binding signal is 0.13 KA relative to UGCAUGU.

As for B3, the binding signal is 0.132 KA relative to UGCAUGU.

In the case of B4, the binding signal was 0.229 KA relative to UGCAUGU.

As to B5, the binding signal is 0.119 KA relative to UGCAUGU.

Turning to B6, the binding signal is 0.394 KA relative to UGCAUGU.

For the molecule B7, the binding signal was 0.467 KA relative to UGCAUGU.

Take B8: the binding signal is 0.123 KA relative to UGCAUGU.

Take B9: the binding signal is 0.076 KA relative to UGCAUGU.

Consider B10, for which the binding signal was 0.0943 KA relative to UGCAUGU.

Consider B11, for which the binding signal was 0.134 KA relative to UGCAUGU.

With B12, the binding signal was 0.334 KA relative to UGCAUGU.

Take B13: the binding signal was 0.076 KA relative to UGCAUGU.

With B14, the binding signal is 0.428 KA relative to UGCAUGU.

Turning to B15, the binding signal was 1.02 KA relative to UGCAUGU.

With B16, the binding signal is 0.139 KA relative to UGCAUGU.

As to B17, the binding signal is 0.1 KA relative to UGCAUGU.

For the molecule B18, the binding signal is 0.0963 KA relative to UGCAUGU.

Take B19: the binding signal is 0.283 KA relative to UGCAUGU.

Consider B20, for which the binding signal is 0.116 KA relative to UGCAUGU.

On to B21, for which the binding signal is 0.0425 KA relative to UGCAUGU.

For the molecule B22, the binding signal is 0.111 KA relative to UGCAUGU.

As to B23, the binding signal was 0.0516 KA relative to UGCAUGU.

For the molecule B24, the binding signal was 0.0289 KA relative to UGCAUGU.

Consider B25, for which the binding signal is 0.053 KA relative to UGCAUGU.

Turning to B26, the binding signal is 0.1 KA relative to UGCAUGU.

Regarding B27, the binding signal is 0.285 KA relative to UGCAUGU.

In the case of B28, the binding signal was 0.284 KA relative to UGCAUGU.

For B29, the binding signal is 0.169 KA relative to UGCAUGU.

With B30, the binding signal was 0.258 KA relative to UGCAUGU.

For the molecule B31, the binding signal is 0.446 KA relative to UGCAUGU.

For B32, the binding signal is 0.2 KA relative to UGCAUGU.

Take B33: the binding signal was 1.04 KA relative to UGCAUGU.

B34: the binding signal is 0.198 KA relative to UGCAUGU.

Consider B35, for which the binding signal is 0.12 KA relative to UGCAUGU.

Take B36: the binding signal is 0.63 KA relative to UGCAUGU.

Regarding B37, the binding signal was 1.18 KA relative to UGCAUGU.

B38: the binding signal is 0.202 KA relative to UGCAUGU.

The values above are taken from publication PMC9911399, “Two distinct binding modes provide the RNA-binding protein RbFox with extraordinary sequence specificity”.
